Assay results as given in PubChem BioAssay (EPA / NIEHS).
Values joined by “and” are separate entries in the source; they are usually repeats but may differ in a detail not shown here. Equal values may be shown once. Records with an inconclusive call do not appear. A structure can be active in one record and inactive in another. Active and inactive are the calls of the source. The calls were made as follows: active = hit-call score of the fitted dose curve at least 0.9, where 1 is the maximum; inconclusive = response in the unintended direction; inactive = score below 0.9.

Experiments:
[1] = test system: zebrafish Estrogen Receptor (ER2a), gene 317734; test: ATG_zfER2a_XSP2: Attagene TRANS-FACTORIAL Multi-Species (XSP2) HepG2 Assay for zebrafish Estrogen Receptor (ER2a) (AID 2283818);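 also: hits raise reporter mRNA so AC50 reflects activation of zebrafish ER2a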
In short: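 HepG2 cells transiently transfected with GAL4-UAS reporter units and chimeric zebrafish ER2a-Gal4, exposed 24 h; medium contains 3 nM 6-alpha-fluorotestosterone and 1.5 nM norgestrel. Reporter mRNA quantified by RT-PCR, HpaI digestion, capillary electrophoresis; gain versus DMSO.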

[2] = test system: chicken Androgen Receptor (AR), gene 422165; test: ATG_chAR_XSP2: Attagene TRANS-FACTORIAL Multi-Species (XSP2) HepG2 Assay for chicken Androgen Receptor (AR) (AID 2283819);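 also: hits raise reporter mRNA above DMSO so potency is for activation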
In short: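 HepG2 cells transiently transfected with chicken AR–GAL4 chimeric reporter constructs, stimulated with 3 nM 6-alpha-fluorotestosterone plus 1.5 nM norgestrel, dosed 24 h. Reporter mRNA quantified by RT-PCR and capillary electrophoresis; gain of signal fitted versus DMSO.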

[3] = test system: frog Estrogen Receptor (ER), gene 398734; test: ATG_frER1_XSP2: Attagene TRANS-FACTORIAL Multi-Species (XSP2) HepG2 Assay for frog Estrogen Receptor (ER) (AID 2283821);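 also: hits raise reporter mRNA above DMSO baseline so potency means agonist or activator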
In short: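 Steps: transfect HepG2 with multiple reporter transcription units; treat with chemical for 24 h; isolate RNA, reverse-transcribe, PCR-amplify, label with 6-FAM, digest with HpaI; resolve fragments by capillary electrophoresis. Signal is scored against DMSO.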

[4] = test system: zebrafish Estrogen Receptor (ER2b), gene 317733; test: ATG_zfER2b_XSP2: Attagene TRANS-FACTORIAL Multi-Species (XSP2) HepG2 Assay for zebrafish Estrogen Receptor (ER2b) (AID 2283823);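 also: fitted upward as reporter gain over DMSO so potency reflects activation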
In short: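 In this multiplexed trans-activation format, HepG2 cells expressing exogenous NR-Gal4 fusions drive GAL4-UAS reporters. Exposure lasts 24 h, and reporter mRNA induction is read by RT-PCR with capillary electrophoresis detection.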

[5] = test system: zebrafish Androgen Receptor (AR), gene 100005148; test: ATG_zfAR_XSP2: Attagene TRANS-FACTORIAL Multi-Species (XSP2) HepG2 Assay for zebrafish Androgen Receptor (AR) (AID 2283825);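 also: hits raise reporter mRNA above DMSO so AC50 reflects agonist-type gain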
In short: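 Zebrafish AR–GAL4 chimera transiently expressed with GAL4-UAS reporter in HepG2 cells, co-stimulated with 3 nM 6-alpha-fluorotestosterone and 1.5 nM norgestrel; 24 h dosing, reporter mRNA read by RT-PCR/capillary electrophoresis versus DMSO.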

[6] = target: Estrogen receptor (Homo sapiens) (UniProt P03372); test: ATG_hERa_XSP2: Attagene TRANS-FACTORIAL Multi-Species (XSP2) HepG2 Assay for human Estrogen Receptor (ERa) (AID 2283827)
In short: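 HepG2 cells transiently transfected with multiplexed GAL4-UAS reporters driven by chimeric receptor-Gal4 proteins, dosed 24 h with 3 nM 6-alpha-fluorotestosterone and 1.5 nM norgestrel present. Reporter mRNA by RT-PCR and capillary electrophoresis; gain-of-signal fit versus DMSO.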

[7] = test system: frog Estrogen Receptor (ER2), gene 100174814; test: ATG_frER2_XSP2: Attagene TRANS-FACTORIAL Multi-Species (XSP2) HepG2 Assay for frog Estrogen Receptor (ER2) (AID 2283828)
Method: ATG_XSP2_multi-species_TRANS is a cell-based, multiplexed assay created by modifying the existing Attagene TRANS-FACTORIAL system to include a panel of nuclear receptors from some or all the following species: human (Homo sapiens), mouse (Mus musculus), frog (Xenopus laevis), zebrafish (Danio rerio), chicken (Gallus gallus), and turtle (Chrysemys picta). The ECOTOX-FACTORIAL format uses HepG2, a human liver cell line, with measurements taken at 24 hours after chemical dosing in a 24-well plate. Xsp2 included 3 nM 6-alpha-fluorotestosterone and 1.5 nM norgestrel to stimulate the androgen receptor.ATG_frER2_XSP2 is one of 29 assay components measured or calculated from the ATG_XSP2_multi-species_TRANS assay. It is designed to make measurements of mRNA induction, a form of inducible reporter, as detected with fluorescence intensity signals by Reverse transcription polymerase chain reaction (RT-PCR) and Capillary electrophoresis technology.The assay endpoint ATG_frER2_XSP2 was analyzed in the positive analysis fitting direction relative to DMSO as the negative control and baseline of activity. Using a type of inducible reporter, measures of mRNA for gain-of-signal activity can be used to understand the reporter gene at the transcription factor-level as they relate to the gene ER. Furthermore, this assay endpoint can be referred to as a primary readout, because this assay has produced multiple assay endpoints where this one serves a reporter gene function. To generalize the intended target to other relatable targets, this assay endpoint is annotated to the nuclear receptor intended target family, where the subfamily is steroidal.
Human liver HepG2 cells are transiently transfected with multiple reporter transcription units (MRTUs) in 6-well plates using FuGene 6 reagent (Roche; 3 ml FuGene/1 mg DNA). The MRTU constructs are regulated by a cis-regulating element (promoter). […] A major difference between the CIS and TRANS system is that in CIS activities of endogenous TFs are measured, whereas the TRANS assay evaluates changes in activities of exogenous, chimeric NR-Gal4 proteins. […] At the end of 24 hour incubation, total RNA was isolated using TriZol reagent (Invitrogen). The isolated RNA is then reverse-transcribed using oligo(dT) primer and Mo-MLV reverse transcriptase (Invitrogen) with DNAse I (Ambion) treatment for 30 min. […] The fragments were purified using Qiaquick PCR columns (Qiagen), analyzed on an ABI 3130xL genetic analyzer (Applied Biosystems) with peak positions identified by using a set of X-rhodamine (ROX)-labeled MapMarker1000 molecular weight standards (BioVentures). […]

[8] = target: Peroxisome proliferator-activated receptor gamma (Homo sapiens) (UniProt P37231); test: ATG_hPPARg_XSP2: Attagene TRANS-FACTORIAL Multi-Species (XSP2) HepG2 Assay for human Peroxisome Proliferator-activated Receptor gamma (PPARg) (AID 2283829);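 also: actives raise reporter mRNA above DMSO so AC50 reflects PPARg activation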
In short: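 Multiplexed transactivation in transfected HepG2 liver cells. Gal4-chimeric receptor activity reported as induced reporter transcript after 24 h.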

[9] = target: mouse Peroxisome Proliferator-activated Receptor gamma (PPARg), Pparg (gene 19016) (UniProt P37238); test: ATG_mPPARg_XSP2: Attagene TRANS-FACTORIAL Multi-Species (XSP2) HepG2 Assay for mouse Peroxisome Proliferator-activated Receptor gamma (PPARg) (AID 2283830);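 also: hits are gains in reporter mRNA above DMSO so AC50 marks activation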
In short: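 HepG2 cells transiently transfected with GAL4-UAS reporter units for chimeric NR-Gal4 proteins including mouse PPARg, exposed 24 h; medium contained 3 nM 6-alpha-fluorotestosterone and 1.5 nM norgestrel. Reporter mRNA quantified by RT-PCR, HpaI digestion and capillary electrophoresis, vs DMSO.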

[10] = test system: frog Androgen Receptor (AR), gene 399456; test: ATG_frAR_XSP2: Attagene TRANS-FACTORIAL Multi-Species (XSP2) HepG2 Assay for frog Androgen Receptor (AR) (AID 2283824);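 also: actives raise reporter signal above DMSO so AC50 reflects agonist-like induction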
In short: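 HepG2 cells transiently transfected with GAL4-UAS reporter units and frog (Xenopus laevis) AR-Gal4 chimera; reporter mRNA measured 24 h after dosing by RT-PCR and capillary electrophoresis. Gain of signal fitted relative to DMSO baseline.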

Measured: AC50

Peroxisome proliferator-activated receptor gamma (Homo sapiens), sequence (P37231 whole entry, looked up, the tested form may be a part): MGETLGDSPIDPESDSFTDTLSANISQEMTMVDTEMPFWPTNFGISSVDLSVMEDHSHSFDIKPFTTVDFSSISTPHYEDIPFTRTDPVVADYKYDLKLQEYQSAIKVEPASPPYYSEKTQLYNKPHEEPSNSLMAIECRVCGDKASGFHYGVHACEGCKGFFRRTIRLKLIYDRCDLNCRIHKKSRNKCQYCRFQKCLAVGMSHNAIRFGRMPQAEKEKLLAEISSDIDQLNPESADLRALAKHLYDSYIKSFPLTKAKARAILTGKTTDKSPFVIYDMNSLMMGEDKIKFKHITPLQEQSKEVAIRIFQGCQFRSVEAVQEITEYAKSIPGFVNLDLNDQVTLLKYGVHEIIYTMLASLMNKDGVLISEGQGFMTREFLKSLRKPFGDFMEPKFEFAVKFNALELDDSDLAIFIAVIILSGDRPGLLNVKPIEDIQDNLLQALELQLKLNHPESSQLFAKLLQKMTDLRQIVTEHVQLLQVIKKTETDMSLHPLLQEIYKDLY
Estrogen receptor (Homo sapiens), sequence (P03372 whole entry, looked up, the tested form may be a part): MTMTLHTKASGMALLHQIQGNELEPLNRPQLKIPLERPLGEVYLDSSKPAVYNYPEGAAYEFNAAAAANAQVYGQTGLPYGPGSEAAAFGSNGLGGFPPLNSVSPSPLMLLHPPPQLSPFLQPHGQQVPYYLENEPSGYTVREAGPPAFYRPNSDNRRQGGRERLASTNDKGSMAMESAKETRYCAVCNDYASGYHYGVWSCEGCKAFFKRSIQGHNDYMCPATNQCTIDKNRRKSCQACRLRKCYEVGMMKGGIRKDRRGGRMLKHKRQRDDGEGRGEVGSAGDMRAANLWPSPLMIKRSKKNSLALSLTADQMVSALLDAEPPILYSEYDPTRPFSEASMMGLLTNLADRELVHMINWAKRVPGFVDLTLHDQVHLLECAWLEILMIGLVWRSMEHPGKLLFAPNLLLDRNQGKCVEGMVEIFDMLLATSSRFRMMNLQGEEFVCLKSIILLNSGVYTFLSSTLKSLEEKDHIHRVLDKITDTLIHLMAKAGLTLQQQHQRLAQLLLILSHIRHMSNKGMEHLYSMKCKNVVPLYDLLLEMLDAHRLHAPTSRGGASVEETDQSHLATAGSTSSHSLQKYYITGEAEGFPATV
mouse Peroxisome Proliferator-activated Receptor gamma (PPARg), Pparg (gene 19016), sequence (P37238 whole entry, looked up, the tested form may be a part): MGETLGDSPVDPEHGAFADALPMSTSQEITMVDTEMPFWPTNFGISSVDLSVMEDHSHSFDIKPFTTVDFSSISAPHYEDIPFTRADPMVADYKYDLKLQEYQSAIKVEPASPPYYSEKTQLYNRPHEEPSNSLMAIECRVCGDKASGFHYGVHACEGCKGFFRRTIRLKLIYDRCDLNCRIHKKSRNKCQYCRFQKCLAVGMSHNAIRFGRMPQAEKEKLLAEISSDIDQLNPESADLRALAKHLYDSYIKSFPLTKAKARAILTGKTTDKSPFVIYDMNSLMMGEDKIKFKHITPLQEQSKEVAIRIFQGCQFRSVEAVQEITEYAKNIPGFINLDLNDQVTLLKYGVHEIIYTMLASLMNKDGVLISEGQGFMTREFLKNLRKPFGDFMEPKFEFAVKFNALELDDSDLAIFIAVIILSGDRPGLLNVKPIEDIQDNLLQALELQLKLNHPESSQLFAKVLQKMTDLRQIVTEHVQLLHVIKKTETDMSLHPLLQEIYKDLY

C=CCOC(=O)c1ccccc1C(=O)OCC=C
inactive: [1] | [2] | [3] | [5] | [7] | [8] | [9]
active: [4] 139 µM and 78.9 µM | [6] 53.5 µM and 100 µM | [7] 51.2 µM | [8] 43.7 µM | [9] 44.1 µM

CC(=O)C(C)=CC1C(C)=CCCC1(C)C (stereo not given)
active: [1] 15 µM and 19.8 µM | [3] 27.3 µM and 27.2 µM | [4] 32 µM and 29.8 µM | [6] 19.8 µM and 21.3 µM | [7] 27.7 µM and 14.7 µM | [8] 64.4 µM | [9] 146 µM and 25.2 µM
inactive: [8]

CCCc1cc(=O)[nH]c(=S)[nH]1
inactive: [3] | [4] | [10] | [5] | [6] | [8] | [9]

CC(C)(C)c1cc(O)c(C(C)(C)C)cc1O
active: [4] 49.3 µM | [8] 42.7 µM | [9] 57.5 µM
inactive: [1] | [2] | [3] | [6] | [7]
